# aSyn UTR act: Activators via SNCA 5'UTR binding, MLPCN | alpha-synuclein 5'UTR reporter, activators screen | AID 1814, 2009 | activity score, % (tested at 7.5 µM), hits read low | actives 7.1% (n = 300,000); in the data active = activity score below about -60%
# Numbers without * were called inactive. Not all results are given here.
SMILES,aSyn UTR act
O=C(NC(Nc1nc2ccc([N+](=O)[O-])cc2s1)(C(F)(F)F)C(F)(F)F)c1ccccc1Cl,85.7
O=C(/C=C/c1ccc2c(c1)OCCO2)c1ccccc1,-136.6*
O=C(CSc1ncccc1-c1nc2ccccc2[nH]1)N1CCc2ccccc21,-116.8*
COc1ccc2cnn(-c3ccc(C)cc3)c(=O)c2c1OC,-115.2*
Cc1nc2ccccc2c(=O)n1/N=C/c1ccccc1Cl,-90.5*
COc1cc2c(cc1NC(=O)COC(=O)CNC(=O)c1ccccc1)oc1ccccc12,-94.3*
O=C(c1cccs1)N(CCN1CCCCC1)CC1CCCN(C2CCCC2)C1 (stereo not drawn),-113.3*
Nc1nc(NC(=O)c2ccco2)nn1-c1ccccc1,-65.7*
N#Cc1c(N)nc2c(c1N)CC(=O)N2c1ccc(Cl)cc1,-132.2*
O=[N+]([O-])c1nn(-c2ccc3c(c2)OCCO3)n(O)c1=NCc1ccccc1Cl,-95.2*
CSc1cccc(NC(=O)/C=C/c2ccco2)c1,-177.6*
NC(=O)c1ccccc1NC(=S)NC(=O)c1ccc(Br)o1,-123.7*
CC(C)Cc1cc(C(=O)Nc2ccc(Br)cc2)no1,-137.1*
COc1ccc(C(=O)NC(=S)Nc2cc(C)ccn2)cc1[N+](=O)[O-],-67.5*
COc1ccc(C=Nc2cccc3c(=O)[nH][nH]c(=O)c23)c2ccccc12,-67.4*
O=C(Nc1ccc(F)cc1)Nc1nnc(-c2ccco2)s1,-99.6*
COc1ccc(Oc2c(Cl)cnn(-c3ccc(Cl)c(Cl)c3)c2=O)cc1,72.7
COC(=O)CCn1nnc(-c2ccc(C(C)C)cc2)n1,119.1
CS(=O)(=O)N1CCc2cc(C(=O)Nc3ccccc3Cl)ccc21,-95.6*
c1ccn(-c2ccc(N3CCOCC3)cc2)c1,-124.8*
CCOC(=O)c1ccccc1NC1c2ccccc2C(=O)N1c1ccc(C)cn1 (stereo not drawn),-85.3*
O=C(CSc1nnc2ccccn12)Nc1ccc2c(c1)OCCO2,-121.8*
COC(=O)c1ccsc1NC(=O)c1ccc2c(c1)OCCO2,-97.2*
Brc1ccc(C2=NC(Cc3ccccc3)CO2)cc1 (stereo not drawn),-175.5*
C/C(=N\OCc1cccc(C(=O)O)c1)c1ccc(Cl)cc1,104.4
SMILES,aSyn UTR act
CCCC(=O)NC(c1ccc(OC)cc1)c1ccc2cccnc2c1O (stereo not drawn),129.2
c1ccc(-c2nnc(-c3ccccn3)nn2)nc1,-121.8*
Cc1cc(C)n2nc(-c3ccc(F)cc3)nc2n1,-109.4*
O=C(/C=C/c1cccs1)Nc1cccc(NC(=O)/C=C/c2cccs2)n1,-180.9*
O=C(Nc1ncc2c(n1)CC(c1ccco1)CC2=O)c1ccccc1 (stereo not drawn),-71.9*
COc1ccc(NC(=O)c2cc3sccc3n2Cc2ccc(F)cc2)cc1OC,-75.8*
Fc1ccc(-c2csc(Nc3ccccn3)n2)c(F)c1,-101.5*
COc1ccc(NC(=O)c2sccc2C)c([N+](=O)[O-])c1,-184.2*
O=C(Nc1cc(C(F)(F)F)ccc1Cl)C(Sc1nnc(-c2cccs2)o1)c1ccccc1 (stereo not drawn),-108.5*
Cc1ccc(C(=O)Nc2ccc3c(c2)nc(CCNC(=O)c2ccco2)n3C)cc1,-103.9*
CCCCOc1ccc(-c2ncc(N)cn2)cc1,-95.3*
O=C(Cn1nnc2ccccc21)NCc1ccccc1,-99.9*
CS(=O)(=O)N1CCN(c2nc3ccccc3s2)CC1,-80.2*
Cc1cc(C)c(NC(=O)CCN2CCN(Cc3ccccc3)CC2)c(C)c1,98.3
COc1ccc(-c2cc3c(nn2)-c2ccccc2C3=O)cc1,98.4
COc1ccc(C(=O)C[n+]2cn(C(F)F)c3ccccc32)c(F)c1,-116.9*
O=C(Nc1ccc2c(c1)Cc1ccccc1-2)c1ccncc1,-133.9*
Cc1cc(SCC(=O)c2cccc([N+](=O)[O-])c2)nc(=O)[nH]1,-90.9*
Cc1cc2cc(CNC(=O)Nc3ccccc3)ccc2[nH]1,-98.5*
c1ccc(CCSc2nccn2-c2ccccc2)cc1,-121.2*
O=C(O)c1cc(O)c2c(c1)C(=O)c1cc(O)cc(O)c1C2=O,-80.5*
O=C(NCc1ccccc1)c1c(Cl)nc(Cl)c(Cl)c1Cl,99.2
Brc1ccc(-c2nnc(-c3ccccc3Br)o2)cc1,-100.1*
Fc1ccc(/C=C\c2nccc3c2[nH]c2ccccc23)cc1,-139.3*
CC(C)(C)c1ccc(C(=O)Nc2cccc3c(=O)[nH][nH]c(=O)c23)cc1,-68.1*
SMILES,aSyn UTR act
Cc1ccc(OCCCn2c(=O)sc3ccccc32)cc1,-65.0*
N/C(=N\OC(=O)CCCc1ccccc1)c1ccccc1Cl,-98.1*
CCCC1c2ccc(C)n2CCN1C(=O)Nc1ccccc1Cl (stereo not drawn),-120.3*
O=[N+]([O-])c1cc(/C=N/N2CCCCC2)ccc1Cl,-89.4*
COC(=O)Nc1ccc(S(=O)(=O)N2CCCc3ccccc32)cc1,84.1
COc1ccc(-n2cnc3sc4c(c3c2=O)CCCC4)cc1,-88.0*
CCC(C)N1CC(O)=C(c2nc3ccccc3[nH]2)C1=N (stereo not drawn),-79.6*
Cc1ccc(NC(=O)c2cc(C)no2)cc1,-74.9*
COCCNC(=O)c1cc2oc3ccccc3c2n1C,-98.5*
Cc1ccc(NC(=O)OCc2cccs2)cc1,-190.6*
O=C(Nc1ccccn1)c1cc(-c2cccnc2)nc2ccc(Br)cc12,62.1
O=C(Nc1ccc2c(c1)OCO2)c1cccc(Cl)c1,-148.2*
CCCC1=Nc2cc(C(=O)NCCCOCC)ccc2Sc2ccccc21,66.5
COc1ccc(-c2cc3nc(C)cc(C)n3n2)cc1,-182.9*
CN(C(=O)c1cccc(N2C(=O)C3C4C=CC(C4)C3C2=O)c1)C1CCCCC1 (stereo not drawn),-102.5*
COC(=O)CNc1c(-c2ccccn2)nc2ccc(Br)cn12,-83.4*
O=C(NCCc1ccc(F)cc1)Nc1ccccc1,-70.1*
COc1ccc2nc3sc(C(=O)NCCN4CCc5ccccc5C4)cc3cc2c1,-68.8*
C=C(C)C1CC=C(C)/C(=N/NC(=O)c2cccs2)C1 (stereo not drawn),-124.0*
O=C(Nc1cc(-c2ccccc2)[nH]n1)c1ccc(Cl)cc1,-123.7*
CCNC(=O)c1ccc(CSc2nc3ccccc3s2)cc1,-65.2*
CC(=O)c1cnc2cc(-c3ccc(Cl)cc3)nn2c1C,-94.5*
O=C(Cn1cnc2c(oc3ccccc32)c1=O)c1ccccc1,-105.7*
CC(C)(C)c1cc(C(=O)NCc2cc(F)cc3c2OCOC3)n(Cc2ccccc2)n1,-109.1*
COc1ccc(C(=O)O/N=C(\N)c2ccc(Br)cc2)cc1,-174.4*
SMILES,aSyn UTR act
CCCC(=O)Nc1nc(-c2ccc(Cl)s2)cs1,-114.1*
COc1ccc(C(=O)Nn2c(SCc3cccc([N+](=O)[O-])c3)nc3ccccc3c2=O)cc1,66.2
Cc1ccc(O)c(C2=NNC(c3ccc(Cl)cc3)C2)c1 (stereo not drawn),-127.6*
COC(=O)/C(=C1/Oc2ccc(C)cc2S1)C(F)(F)F,-152.3*
O=C1C(CSCc2ccccc2)NC(=S)N1c1ccccc1 (stereo not drawn),-67.8*
O=C(COC(=O)c1cc(Cl)ccc1O)c1ccc2c(c1)OCO2,-121.7*
CCOC(=O)c1sc(N/N=C/c2ccccc2)nc1C,-207.1*
Cc1ccc(C)c(/C=N/Nc2ccccn2)c1,-139.2*
CCOc1ccc2nc(N3C(=O)/C(=C/c4ccc(Cl)cc4)NC3=S)sc2c1,-73.1*
CC(=O)c1sc(N/N=C\c2ccccc2O)nc1C,-188.0*
O=C(NC(=S)Nc1ccccn1)c1ccc([N+](=O)[O-])cc1,-118.9*
O=C(CSc1ncnc2c1cnn2-c1ccccc1)NC1CCCC1,-64.2*
CCOc1ccc(-c2nc(-c3ccncc3)no2)cc1OCC,-95.4*
